Reference: PubChem BioAssay (NCI)
The panel holds about 79,000 compounds, 15% with a hit somewhere; the sample as a whole holds those more often. Cut-off read from the data, not from the text of the source: active = growth inhibition above about 70%; inactive = the rest.

Tests used:
[1] = NCI Yeast Anticancer Drug Screen. Data for the rad50 strain (AID 155);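 note: 0% = growth of vehicle-only cultures of the same strain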; details: S. cerevisiae rad50 strain growth inhibition; at 50.0 µM; hits give high values
Outline: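 Relative growth inhibition (compound vs vehicle) was measured in yeast with a defined repair-gene alteration.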

[2] = NCI Yeast Anticancer Drug Screen. Data for the mec2-1 strain (AID 157); details: S. cerevisiae mec2-1 strain, at 50.0 µM, hits give high values
Outline: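 Readout is yeast growth inhibition, normalised to vehicle-treated controls, in the mec2-1 strain exposed to compound.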

[3] = NCI Yeast Anticancer Drug Screen. Data for the sgs1 mgt1 strain (AID 161);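 note: 0% = growth of cultures given vehicle only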; details: S. cerevisiae sgs1 mgt1 strain, at 50.0 µM, hits give high values
Outline: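 Growth of a repair-deficient yeast mutant was monitored after compound treatment and expressed as inhibition relative to vehicle-treated cultures.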

[4] = NCI Yeast Anticancer Drug Screen. Data for the cln2 rad14 strain (AID 165);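 note: 0% = growth equal to vehicle treated cultures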; details: S. cerevisiae cln2 rad14 strain, at 50.0 µM, hits give high values
Outline: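 Relative to vehicle controls, growth inhibition of compound-treated cln2 rad14 yeast was recorded.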

[5] = NCI Yeast Anticancer Drug Screen. Data for the bub3 strain (AID 167); details: S. cerevisiae bub3 mutant strain, at 50.0 µM, hits give high values
Outline: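 Screening used yeast with an engineered genetic alteration affecting cell cycle control. Compound-exposed cultures were compared with vehicle cultures, and reduced growth was taken as inhibition.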

[6] = NCI Yeast Anticancer Drug Screen. Data for the mlh1 rad18 strain (AID 175); details: S. cerevisiae mlh1 rad18 strain growth inhibition; at 50.0 µM; hits give high values
Outline: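 Test agents were incubated with a yeast strain of defined genotype (DNA damage repair defect). Inhibition of growth was derived by comparison with vehicle-exposed cultures.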

Measured: growth inhibition

Nc1ccc(S(=O)(=O)N/N=C/c2ccc(O)cc2)cc1
inactive: [1] 4.35% | [2] -21.4% | [3] 4.7% | [4] -22.1% | [5] 5.1% | [6] -11.3%

O=C(O)CCCCn1cnc2c(=S)nc[nH]c21
inactive: [1] -6.1% | [2] -5.85% | [3] -13.7% | [4] -7.3% | [5] -44% | [6] -5%

CN(c1c(Cl)cccc1Cl)S(=O)(=O)c1ccccc1[N+](=O)[O-]
inactive: [1] -38.5% | [2] -49.5% | [3] -15.5% | [4] 20% | [5] -1.1% | [6] -4.5%

Nc1cc(C(=O)c2ccccc2C(=O)O)ccc1Cl
inactive: [1] -34.3% | [2] -46.7% | [3] -8.3% | [4] 6.65% | [5] -28.8% | [6] -15.9%

Cc1nc(N(CCO)CCO)c2sc(=S)n(-c3ccccc3)c2n1
inactive: [1] -35.5% | [2] -16.4% | [3] -43.9% | [4] -13.7% | [5] -14.2% | [6] -45.8%

ClCCCCC(Cl)(Cl)Cl
inactive: [1] 27.9% | [2] 27.6% | [3] 10.4% | [4] -16.3% | [5] 21.9% | [6] 23.3%

NC1=C(O)c2cccc3cccc(c23)C1=O
inactive: [1] 9.95% | [2] 12.2% | [3] 11.8% | [4] 2.35% | [5] 9.45% | [6] 16.4%

Cc1ccccc1/C=C1/N=C(c2ccccc2)OC1=O
inactive: [1] -27.3% | [2] -17.4% | [3] -19.7% | [4] 0.9% | [5] -14.4% | [6] -6.85%

O=C(CCC1CCCCC1=O)c1ccc(Br)cc1 (stereo not given)
inactive: [1] 6.2% | [2] -15.8% | [3] 12.7% | [4] -6.95% | [5] -6.55% | [6] -10.2%

COc1cc(-c2cc(OC)c(N=N/C(=N/Nc3ccc([N+](=O)[O-])cc3)c3ccc([N+](=O)[O-])cc3)cc2Cl)c(Cl)cc1N=N/C(=N\Nc1ccc([N+](=O)[O-])cc1)c1ccc([N+](=O)[O-])cc1
inactive: [1] 7.9% | [2] 9.65% | [3] -5.95% | [4] -21.2% | [5] -14.2% | [6] -13.8%

COC(=O)N1CC2CC=CC(C2)c2ccccc21 (stereo not given)
inactive: [1] -13.9% | [2] -37.5% | [3] -1.35% | [4] 5.15% | [5] 16.1% | [6] -9.4%

COC(=O)/C(C#N)=C1\CCC(OC)N1 (stereo not given)
inactive: [1] -4.25% | [2] 6.95% | [3] -21.2% | [4] 3.7% | [5] -13.1% | [6] -24.9%

C[n+]1cn(C2=C([O-])c3ccccc3C(=O)/C2=N\S(=O)(=O)c2ccccc2)c2ccccc21
inactive: [1] 0.95% | [2] 4.8% | [3] 2.4% | [4] -0.6% | [5] 4.35% | [6] -28.9%

O=C(Oc1ccc([N+](=O)[O-])cc1)C(CSC(c1ccccc1)(c1ccccc1)c1ccccc1)NC(c1ccccc1)(c1ccccc1)c1ccccc1 (stereo not given)
inactive: [1] -3.05% | [2] 20.9% | [3] 6.5% | [4] -19.8% | [5] -3.6% | [6] 23.9%

N#CCCn1c2ccccc2c2ccccc21
inactive: [1] -6.45% | [2] 27.5% | [3] 2.95% | [4] 26.5% | [5] -1.65% | [6] -0.5%

CN(C)C(=O)CCOc1cccc2ccccc12
inactive: [1] 16.6% | [2] -3.1% | [3] -16% | [4] -69.5% | [5] -20.8% | [6] 1%

COc1ccc2nc(NC(=O)C(=O)C(C)C(=O)c3ccc(Cl)cc3)sc2c1 (stereo not given)
inactive: [1] -10.1% | [2] 4.85% | [3] -8.65% | [4] -5.9% | [5] -2.55% | [6] -0.25%

N#C/C(=C/n1c(=S)sc2ccccc21)c1nc2ccccc2s1
inactive: [1] 11.8% | [2] 14.7% | [3] 49.6% | [4] 24.9% | [5] 23.4% | [6] 30.8%

CCOC(=O)CC[C@H](NC(=O)c1[nH]cnc1/N=N/N(C)C)C(=O)OCC
inactive: [1] -24.5% | [2] -41.5% | [3] -56% | [4] 3.7% | [5] -12.1% | [6] -36.9%

FC(F)(F)c1cccc2[nH]cnc12
inactive: [1] -24.6% | [2] -2.85% | [3] 6.25% | [4] -12.4% | [5] -4.65% | [6] 2.3%

N#C/C(=N\NC(=O)c1ccccc1)c1ccccc1
inactive: [1] 5.65% | [2] 4.9% | [3] -3.7% | [4] -32.5% | [5] -8.3% | [6] 3.5%

C#CCOCC12C=CC(O1)C1C(=O)OCC12 (stereo not given)
inactive: [1] -9.45% | [2] 9.65% | [3] -12.8% | [4] 18.9% | [5] 21% | [6] 41.9%

CCOc1ccc(-c2cc(-c3ccc(OCC)cc3)cc(-c3ccc(OCC)cc3)c2)cc1
inactive: [1] -2.05% | [2] -9.7% | [3] 1.3% | [4] -7.2% | [5] -5.05% | [6] -2.85%

CCOC(=O)C1CCCc2sc(N)c(C#N)c21 (stereo not given)
inactive: [1] 1.15% | [2] -13.8% | [3] 4.2% | [4] -28.4% | [5] 3.15% | [6] 0.95%

CCOC(=O)CCC1(C)OCC(O)CO1 (stereo not given) (tested in a mixture with another compound)
inactive: [1] -11.1% | [2] -5.25% | [3] -5.6% | [4] -2.85% | [5] -16.6% | [6] -25.8%

CCCC1(C)COC(=O)OC1
inactive: [1] 6% | [2] 6.5% | [3] 17.5% | [4] 13.9% | [5] 7.1% | [6] 19.9%

CCCc1c(C)[nH]c2ccccc12
inactive: [1] 15.1% | [2] -33.3% | [3] 5.7% | [4] 24.8% | [5] -16.9% | [6] 9%

COc1c2c(c(OC)c3c1C(=O)c1ccccc1C3=O)CC=CC2
inactive: [1] -10.6% | [2] 4.7% | [3] -15.4% | [4] -14.7% | [5] -4% | [6] -4.3%

C/C(=C/C(=O)O)c1ccccc1
inactive: [1] 10.7% | [2] -14.4% | [3] 2.2% | [4] -19.6% | [5] -15.3% | [6] -1.95%

CCOC(=O)C(C#N)C1CC2CCC1C2 (stereo not given)
inactive: [1] -30.2% | [2] -57.4% | [3] -22.2% | [4] -4.9% | [5] -27.1% | [6] -56.8%

CNc1nc(SCc2ccccc2)c2ncn(C3OC(CO)C(O)C3O)c2n1 (stereo not given)
inactive: [1] 11.3% | [2] 4.8% | [3] 16.9% | [4] 19.9% | [5] 4.95% | [6] 17.9%

CCC1(CC)C(=O)N(C(=O)c2cc(OC)c(OC)c(OC)c2)N(C(=O)c2cc(OC)c(OC)c(OC)c2)C1=O
inactive: [1] 13.2% | [2] -0.1% | [3] -2.2% | [4] -11% | [5] 6.75% | [6] 14.8%

O=[N+]([O-])c1ccc2c(Cl)c3ccccc3nc2c1
inactive: [1] 20.1% | [2] 24.1% | [3] 2% | [4] 17.6% | [5] 34.2% | [6] 16.6%

COc1ccccc1CO
inactive: [1] 0.85% | [2] -13.8% | [3] 3.85% | [4] 13.7% | [5] 13.8% | [6] -1.15%

Cc1cc(-c2ccc([NH2+][B-](F)(F)F)c(C)c2)ccc1[NH2+][B-](F)(F)F
inactive: [1] -9.15% | [2] -3.15% | [3] -11.6% | [4] -58.6% | [5] 3.45% | [6] -11.2%

Cc1ccccc1-c1c(N)nc(N)nc1C(=O)Nc1nccs1
inactive: [1] -26.6% | [2] -36.2% | [3] -39.6% | [4] -3.85% | [5] -28.1% | [6] -7.9%

Nc1cccc(CCc2nc(N)nc(N)c2-c2ccc(Cl)cc2)c1
inactive: [1] 0.6% | [2] 21.6% | [3] 13.8% | [4] 3.2% | [5] 8.85% | [6] -14.3%

N=C(/C(=C/c1cccc2ccccc12)c1ccccc1)c1ccccc1
inactive: [1] 13.8% | [2] 10.2% | [3] 14.1% | [4] -7.6% | [5] -13.7% | [6] 13.6%

COc1ccc(C2=Nn3c(nc4sc(C)c(C)c4c3=O)SC2)cc1
inactive: [1] 2.45% | [2] -8.15% | [3] -3.7% | [4] 19.1% | [5] 2.95% | [6] -14.3%

COc1ccc(C(=O)O[C@@H]2CCN3CC[C@H](C)[C@H]23)cc1
inactive: [1] 7.4% | [2] -22.5% | [3] 7.3% | [4] 12.7% | [5] -6.35% | [6] -74.8%
